Data published in PubChem BioAssay (NCI).
This is part of a sample that, as a whole, favours compounds with a hit. Of some 83,000 tested, about 20% had one in any assay.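 Negative percent growth values reflect cell death: -40 means 40% of the cells present at the start died, and -100 means all died.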 Unmarked numbers belong to inactive results. Active and inactive are the calls of the source. How the source made its calls: active means growth percent below 10; inactive means the rest.

These molecules were tested on KM12 colon (assay: NCI-60 one-dose screen, 48 h (100 = growth as untreated, 0 = no growth, -100 = all killed)). Settings: 10 µM unless noted.
CN1CCN(c2cc(Nc3cc(C4CC4)[nH]n3)nc(Nc3ccc(CC(=O)NCc4cccc(F)c4)cc3)n2)CC1 was tested, and the growth was 9.2% (active).
Molecule O=C(Nc1cccc2ccccc12)NC1CC1 has a growth of 115%.
CN(C)CC(C)(C)C(=O)/C=C/c1ccccc1 was tested, and the growth was -22.8% [25 µM] (active).
COc1ccc(-c2nn(-c3cccc(Cl)c3)cc2-c2cc(-c3ccc(Br)cc3)nc(N)n2)cc1 gave a growth of 93.4%.
COc1cc2c(c(OC)c1OC)CCC(c1cccc(NC(=O)c3ccc(Br)cc3)c1)O2 (centres undefined) showed a growth of 91.1%.
For CCOC(=O)C#Cc1c(C(=O)OCC)nnn1Cc1ccc([N+](=O)[O-])cc1, the growth was 92%.
In the case of O=C(N/N=C/c1c(Cl)cccc1Cl)c1cccnc1Nc1cccc(C(F)(F)F)c1, the growth is reported as 41.9%.
C#COc1cccc(Nc2c(C#N)cnc3ncc(NC(=O)CCl)cc23)c1 showed a growth of 31.4% [6.25 µM].
CC(C)(Sc1cc(C(C)(C)C)c(O)c(C(C)(C)C)c1)Sc1cc(C(C)(C)C)c(OC(=O)CCCC(=O)O)c(C(C)(C)C)c1 was tested, and the growth was 36.7%.
COc1c(B(O)O)cccc1-c1cc(C)c2c(ccc3[nH]ncc32)n1 showed a growth of 83.1%.
Work on CCOC(=O)C1=C(N)Oc2c(sc3c(F)cccc23)C1c1ccc(O)cc1 (centres undefined) yielded a growth of 24%.
Work on OCCn1cc(-c2nc(-c3c[nH]c4ncccc34)cs2)c2cc(F)ccc21 yielded a growth of 28.4%.
O=C(/C=C/c1cccs1)Nc1ncc(Cc2ccccc2F)s1 was tested, and the growth was 16.7%.
With COc1ccc(CN2c3ccccc3Sc3ccccc32)cc1F the growth was 14%.
